Experimental findings from PubChem BioAssay (Tox21) are described below.

Results filed as inconclusive are left out. Entries that show only a call come without a potency. The source made the active and inactive calls. Calls follow the shape of the dose curve; as a rule, active = well fitted cell-killing curve with a large enough effect in the repeat runs; inconclusive = weak or mixed curves, or effect the other way; inactive = flat fitted curve, though single readings scatter.
Potency is read from the fitted curve at half-maximal effect.

The assay can be described thus: Caspase-3/7 induction in HepG2 cells by small molecules, qHTS cell viability counter screen (AID 1346981). Also: nearly all actives have a fitted effect of over 30% in size. The settings on record: CellTiter-Fluor fluorescence, 17 h; series mostly up to 92.4 µM. An excerpt:
U.S. Tox21 Program National Center for Advancing Translational Sciences [NCATS] NIH Chemical Genomics Center [NCGC] U.S. Environmental Protection Agency [EPA] National Institutes of Environmental Health Sciences [NIEHS] National Toxicology Program [NTP] U.S. Food and Drug Administration [FDA] Tox21 Assay Overview: Apoptosis is a process of programmed cell death and plays a central role in the development of multicellular organisms. It is a highly regulated process and induces cell death by activating caspases, which are the members of cysteine aspartic acid-specific protease (caspase) family. Caspases involved in apoptosis are classified by their mechanism of action as initiator caspases (caspase-2, -8, -9 and -10) and executioner caspases (caspase-3, -6, and -7). Inhibition of apoptosis results in number of cancers, autoimmune diseases, inflammatory diseases and viral infection. To identify small molecule compounds that induce apoptosis, a homogeneous, luminescent Caspase-Glo 3/7 assay was used. Wild type HepG2 cells were used to screen Tox21 libraries for identifying caspase-3/7 activity inducers. Also cytotoxicity of the compounds was tested in parallel by measuring the cell viability using CellTiter-Fluor assay system in the same wells.
Tox21 Assay Protocol Summary: HepG2 cells were dispensed at 2,000 per well in 5uL of culture medium into white solid bottom 1536-well plates (Corning Life Sciences, Corning, NY) using a Multidrop Combi (Thermo Scientific, Waltham, MA) dispenser. The assay plates were incubated at 37 C and 5% CO2 for 5hr, and then 23nL of compounds dissolved in DMSO and positive control were transferred using a Pintool station ([…], San Diego, CA). The assay plates were incubated at 37C and 5% CO2 for 17hr. For cytotoxicity read, after 16hr incubation at 37C, 1uL CellTiter-Fluor reagent (Promega Corporation, Madison, WI) was added to each well of the assay plates using Flying Reagent Dispenser (FRD, Aurora Discovery, San Diego, CA). After 1hr incubation at 37C and 5% CO2, the fluorescence signal was quantified using a ViewLux plate reader (PerkinElmer, Shelton, CT).
Background: Quantitative high-throughput screening tests each substance at several concentrations.
On to `Cc1ccc(C(=O)C(C)CN2CCCCC2)cc1` (stereo not given), for which the Potency result is “inactive”. On to `CCCCOCCOCCOCCOCCO`, for which the Potency result is “inactive”. As for `O=C(NN1CCCC1)NS(=O)(=O)c1ccc(Cl)cc1`, the Potency entry was “inactive”. As to `CN(C)C/C=C(/c1ccc(Br)cc1)c1cccnc1`, the Potency entry was “inactive”. The same measure for `CCCC(=O)OCC`: “inactive”. As for `Cc1nc2ccccc2n1Cc1ccc(Cl)cc1`, the Potency entry was “inactive”. Regarding `O=C(c1ccc(O)cc1)c1ccc(O)cc1`, the Potency entry is “inactive”. For the compound `CC(=O)N(O)CCCCCNC(=O)CCC(=O)N(O)CCCCCNC(=O)CCC(=O)N(O)CCCCCN`, the Potency result is “inactive”. For `C[Si](C)O[Si](C)(C)O[Si](C)(C)O[Si](C)C`, the Potency entry is “inactive”. Turning to `Cc1ccc(C(N)=O)cc1N`, the Potency entry was “inactive”. The same measure for `CC(=O)OC/C=C/c1ccccc1`: “inactive”. For the compound `COCCOCCOCCOCCOC`, the Potency result was “inactive”. Take `O=C(O)C(c1ccc(Cl)cc1)c1ccc(Cl)cc1`: the Potency result is “inactive”.

For the compound `Cc1ccccn1`, the Potency result is “inactive”.

For the compound `CCCCCCCCCCCCCCCBr`, the Potency entry was “inactive”. On to `CC[C@H](C)[C@H](N)C(=O)O`, for which the Potency result was “inactive”. The same measure for `Nc1nc(N)c(-c2ccccc2)s1`: “inactive”; for `Cc1ncsc1CCO`: “inactive”. As for `CC[C@@H]1C[C@H](N(Cc2cc(C(F)(F)F)cc(C(F)(F)F)c2)C(C)=O)c2cc(C(F)(F)F)ccc2N1C(=O)OC(C)C`, the Potency entry is “inactive”. Take `COc1ccc(OC)c(OC)c1`: the Potency entry is “inactive”. The same measure for `Cl/C(=C\n1cncn1)c1ccc(Cl)cc1Cl`: “inactive”; for `CN1CCC(=C2c3ccccc3CCc3sccc32)CC1`: “inactive”; for `O=C1c2cccc(O)c2C(=O)c2c(O)cc(CO)cc21`: “inactive”. On to `CC(=O)SCc1ccco1`, for which the Potency entry is “inactive”.

Consider `CCN(CC)CCOC(=O)C1(c2ccccc2)CCCC1`, for which the Potency entry is “inactive”.

For the compound `NC1CCN(c2nc3c(cc2F)c(=O)c(C(=O)O)cn3-c2ccc(F)cc2F)C1` (stereo not given), the Potency entry was “inactive”. With `CCCCCOC(=O)COc1cc(N2C(=O)C3=C(CCCC3)C2=O)c(F)cc1Cl`, the Potency result is “inactive”. In the case of `Cn1c(NCCN(CCO)CCCc2ccc([N+](=O)[O-])cc2)cc(=O)n(C)c1=O`, the Potency entry was “inactive”. `CC(C)=CCCC(C)CC=O` (stereo not given): the Potency result was “inactive”. On to `CC(=O)CC(=O)c1ccccc1`, for which the Potency entry was “inactive”. As to `Nc1nc(N)c2nc(CNc3ccc(C(=O)N[C@@H](CCC(=O)O)C(=O)O)cc3)cnc2n1`, the Potency result was “inactive”. `OCCC1CCCCN1` (stereo not given): the Potency result is “inactive”.

Turning to `COC(=O)C(C)=O`, the Potency result is “inactive”. With `CC(C)(C)C1CCCCC1O` (stereo not given), the Potency entry is “inactive”. As for `COC(=O)CSc1cc(N=c2sc(=O)n3n2CCCC3)c(F)cc1Cl`, the Potency entry was “inactive”. The same measure for `NC(N)=N/N=C/c1c(Cl)cccc1Cl`: 29.8 µM (active). In the case of `CCCCC(CC)(CO)CO`, the Potency entry is “inactive”. Consider `CC1(C)[C@H]2CC[C@]1(C)[C@H](O)C2`, for which the Potency result was “inactive”. The result for `CCOc1nc2cccc(C(=O)O)c2n1Cc1ccc(-c2ccccc2-c2nn[nH]n2)cc1` reads “inactive”; that for `CCCCC(CC)COCCCN` (stereo not given), “inactive”.
